# Screen size: about 13,000 compounds; about 3,200 (25%) showed an effect of 50% or more. The list shows a part of the results.
# Test system: P. falciparum stage V gametocytes
# Design: BacTiter-Glo ATP luminescence viability of purified stage V gametocytes in 384-well plates, per cent inhibition versus DMSO
# Conditions: 48 h, 5 µM; inhibitor
row,Structure (SMILES),% Inhibition
1,c1cc(CNCCc2ccncc2)cc(-c2csc(-c3nc4ccccc4[nH]3)c2)c1 [TCMDC-132841],-33.89%
2,CCN(CC)CCOc1ccc(C(O)(C#CC(O)(c2ccc(Br)cc2)c2ccc(OCCN(CC)CC)cc2)c2ccc(Br)cc2)cc1 (stereo not drawn) [TCMDC-137199],112.4%
3,CS(=O)(=O)c1ccccc1CNC(=O)c1cccc(-c2ccc(-c3nc4cc(C(F)(F)F)ccc4[nH]3)cc2)c1 [TCMDC-132506],-36.65%
4,Cc1cccc2[nH]c(-c3cccc(-c4cccc(NC(=O)c5cnn6cccnc56)c4)c3)nc12 [TCMDC-136867],-0.6551%
5,O=C(/C=C/c1ccc(Cl)c(Cl)c1)NCCCCCN1CCC(NC(=O)Nc2ccc(Cl)c(Cl)c2)CC1 [TCMDC-139387],-30.31%
6,CC(NC(=O)c1cc(-c2ccccc2)nc2c1cnn2C(C)C)C1CC1 (stereo not shown) [TCMDC-125054],5.318%
7,CS(=O)(=O)Nc1cccc(-c2cnc3[nH]cc(-c4ccc(C(=O)O)cc4)c3c2)c1 [TCMDC-136215],-36.34%
8,CCOC(=O)c1ccc(NC(=O)Nc2ccc(-c3ccc(-c4nc5cccc(C)c5[nH]4)s3)cc2)cc1 [TCMDC-133259],-10.61%
9,CC[C@H](C)CNC(=O)c1cncc(-c2ccc(CNCCCc3ccccc3)cc2)c1 [TCMDC-134246],-1.463%
10,O=C(CCc1ccccc1)N[C@H](Cc1c[nH]c2ccccc12)C(=O)N1CCC(NCc2ccc3c(c2)Cc2ccccc2-3)CC1 [TCMDC-135353],27.37%
11,CC1CCC(C[C@@H](C(=O)N[C@@H](CCC(=O)N2CCCCC2)C(=O)Nc2nccs2)[C@H](C(C)C)N(O)C=O)CC1 (stereo partly shown) [TCMDC-138168],-16.64%
12,Cc1cccc2nc(-c3ccc(-c4ccc(C(=O)NCCN5CCCC5)cc4)cc3)[nH]c12 [TCMDC-132320],6.886%
13,Oc1ccc(-c2cc(COc3ccccc3C(F)(F)F)c(C3=CCNCC3)cc2COc2ccccc2C(F)(F)F)cc1 [TCMDC-134520],89.52%
14,CN1CCCN(Cc2ccc(-c3cccc(NC(=O)c4cccc(Cl)c4)c3)cc2)CC1 [TCMDC-132641],27.52%
15,OC(CNc1ccnc(Nc2ccccc2)n1)c1ccc(C(F)(F)F)cc1 (stereo not drawn) [TCMDC-136598],-1.002%
16,CCCCCCN1CCCN(Cc2ccc(C(=O)Nc3ccc(C)c(F)c3)cc2)CC1 [TCMDC-136411],22.16%
17,CCN(CC)CC(O)CNc1c2ccc([N+](=O)[O-])cc2nc2cc(OC)c(OC)cc12.Cl (stereo not shown) [TCMDC-138079],90.61%
18,Nc1nc(N)c2c(ccc3nn(C4CCCC4)cc32)n1 [TCMDC-137960],-20%
19,Cc1ccc2nc(C)cc(NN=CC=Cc3ccccc3)c2c1 [TCMDC-123974],-10.18%
20,CC(C)c1sc(N2CCN(C)CC2)nc1C(=O)Nc1cccc2c1CCCC2 [TCMDC-134303],-19.32%

row,Structure (SMILES),% Inhibition
1,Cc1ccc(-n2cc(CNCCCn3ccnc3)c(-c3cccc(C)c3)n2)cc1 [TCMDC-124630],80.81%
2,COc1ccc2ncc(OC)c(CCN3CC[C@@H](NCc4ccc5c(n4)NC(=O)CS5)[C@H](O)C3)c2n1 [TCMDC-134668],10.18%
3,O=C(NCc1ccc(Cl)c(Cl)c1)c1ccc(-c2nc3cc(F)c(F)cc3[nH]2)cc1 [TCMDC-140460],62.28%
4,CCOC(=O)c1ccc(NC(=O)NCCCC2CCCN(CCCCCNC(=O)/C=C/c3ccc(Cl)c(Cl)c3)C2)cc1 (stereo not drawn) [TCMDC-139516],55.81%
5,Cc1ccc2c(NN=Cc3cccc(F)c3)cc(C)nc2c1 [TCMDC-142067],59.3%
6,Cc1cnccc1/C=C/c1cccc(OCCCN2CCc3ccc(S(C)(=O)=O)cc3CC2)c1 [TCMDC-135876],29.22%
7,CCCc1cc(OC)c(C[C@@H]2c3cc(O)c(Cl)cc3CCN2C)cc1OC [TCMDC-138128],-6.481%
8,COc1nc2c(CCN3CCC(NCc4ccc5c(n4)NC(=O)CO5)CC3)c(Cl)cnc2cc1F [TCMDC-135766],-7.442%
9,c1ccc(CCNc2ccnc(Nc3ccc4cn[nH]c4c3)n2)cc1 [TCMDC-136880],16.88%
10,CC[C@H](C)CNC(=O)c1ccnc(-c2ccc(CN3CCC(N4CCCC4)CC3)cc2)c1 [TCMDC-134250],36.18%
11,COCCNCc1cccc(-c2ccc3c(Nc4ccc(Oc5ccccc5)cc4)ccnc3c2)c1 [TCMDC-138478],82.82%
12,Cc1cc(CN2CCC(Nc3ncc(-c4ccsc4)c4nc(C(F)(F)F)ccc34)CC2)no1 [TCMDC-125306],66.69%
13,Cc1cc(C2CCN(CCCCNC(=O)c3ccc(-c4ccc(C#N)cc4)cc3)CC2)c(C)cc1OCCO [TCMDC-138827],-59.1%
14,COc1cc(C(=O)N2COCC(CCCN3CCC(N4CCCC4)CC3)(c3ccc(Cl)c(Cl)c3)C2)cc(OC)c1OC (stereo not shown) [TCMDC-141758],14.16%
15,CCN(C(=O)NC)C1c2cc(C#N)ccc2OC(C)(C)C1O (stereo not drawn) [TCMDC-131556],13.93%
16,Nc1c2nc(-c3c(F)cccc3Cl)[nH]c(=O)c2nc(=O)n1-c1ccccc1 [TCMDC-124052],4.598%
17,NC1=NC2(CCCCC2)N(OCCCCCCN2C(=O)c3ccccc3C2=O)C(N)=N1 [TCMDC-140537],2.277%
18,COc1ccc2nccc([C@@H](O)CN3CCC(NCc4ccc5c(n4)NC(=O)CS5)C(F)C3)c2c1 (stereo partly drawn) [TCMDC-141718],-27.67%
19,Cc1nnsc1C(=O)Nc1cccc(-c2ccc(-c3nc4ccccc4[nH]3)s2)c1 [TCMDC-137079],9.217%
20,CN/C(=C\[N+](=O)[O-])NCCSCc1cc(C)c(CN(C)C)s1 [TCMDC-131256],8.916%

# — article PMC4552634, “A New Set of Chemical Starting Points with Plasmodium falciparum Transmission-Blocking Potential for Antimalarial Drug Discovery” (PLoS ONE, 2015)
